Source: PubChem
Tb PYK inh: blocks Trypanosoma brucei pyruvate kinase. Q57TT1. TbPYK enzyme, Kinase-Glo Plus ATP luminescence, 45 min. Potency, µM (highest dose often 76.8 µM), inactives show at the top dose activity, negative = inhibition, actives largely listed as inhibitors. actives 0.12% (n = 410,000). AID 624173; note: potency is the fitted concentration of half-maximal effect; % is set by controls: 0 for no effect and ±100 for the full control effect; nearly all actives have a fitted effect of over 50% in size
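Quantitative HTS: titrated library compounds versus trypanosomal pyruvate kinase in TEA buffer (pH 7.2) containing KCl, MgCl2, BSA and Tween-20. Reactions were initiated with ADP, 130 uM final. Kinase-Glo Plus luminescence was read after 45 min at RT.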
FBPA Giardia inh: Giardia lamblia aldolase inhibition; purified Giardia FBPA; AID 2451; actives 0.71% (n = 290,000); Potency, µM (top dose mostly 59.6 µM), without a hit: at the top dose activity, negative = inhibition, most hits filed as inhibitors; A8B2U2; note: potency is the fitted concentration of half-maximal effect; % is set by controls: 0 for no effect and ±100 for the full control effect; nearly all actives have a fitted effect of over 55% in size
Target sequence (A8B2U2 whole entry, looked up): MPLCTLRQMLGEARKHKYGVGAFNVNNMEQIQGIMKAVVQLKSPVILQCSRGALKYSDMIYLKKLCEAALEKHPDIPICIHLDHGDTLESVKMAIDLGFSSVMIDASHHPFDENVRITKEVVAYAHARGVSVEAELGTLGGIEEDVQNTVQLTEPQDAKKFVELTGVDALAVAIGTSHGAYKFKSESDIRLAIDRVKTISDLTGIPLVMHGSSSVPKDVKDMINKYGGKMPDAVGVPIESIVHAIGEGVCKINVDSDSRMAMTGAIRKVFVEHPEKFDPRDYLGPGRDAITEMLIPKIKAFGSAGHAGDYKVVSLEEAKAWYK
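Giardia FBPA (40 nM reagent) was preincubated 10 min at RT with compound (up to 57.5 uM final), then substrate plus GAPDH/TPI/NAD/arsenate coupling system with diaphorase/resazurin was added; resorufin fluorescence (525/598 nm) was read after 20 min.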
Shiga toxin inh: Shiga toxin inhibition; actives 9.2% (n = 290,000); Vero cells, Shiga toxin protein synthesis inhibition reporter; inhibition, % at 38.7 µM; AID 2315; in the data active = inhibition mostly above about 28%, no sharp cut-off; inactive = mostly below about 43%; note: 0% is about no effect
Cycloheximide cs: counter-screen hit for Shiga toxin inhibitors, cycloheximide. actives 12% (n = 300,000). max response, %. cell reporter, cycloheximide protein synthesis inhibition counterscreen; in the data active = max response mostly above about 13%, no sharp cut-off; inactive = mostly below about 14%; note: read at 38.3 µM for the half of the compounds with a filed dose; 0% is about no effect
Sm TGR inh: S. mansoni TGR enzyme inhibition. purified TGR, DTNB reduction, TNB absorbance 405 nm. Q962Y6. AID 485364. Potency, µM (series often up to 114 µM), for the others: top-dose activity change, negative = inhibition, usual class: inhibitors. actives 3% (n = 360,000); note: potency is the fitted concentration of half-maximal effect; % is set by controls: 0 for no effect and ±100 for the full control effect; nearly all actives have a fitted effect of over 60% in size
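First, TGR (20 nM dispensed) and NADPH were mixed with compound. Second, a 15 min room-temperature incubation followed. Third, further NADPH and then DTNB were added to start the reaction. Finally, TNB absorbance was monitored kinetically.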
LmPK inhibitor: inhibitors of Leishmania mexicana pyruvate kinase | Q27686 | purified LmPK, Kinase-Glo ATP luminescence, 1 h | Potency, µM (top dose mostly 57.5 µM), without a hit: at the highest dose activity change, negative = inhibition, actives largely listed as inhibitors | actives 0.37% (n = 290,000) | AID 1721; note: potency is the fitted concentration of half-maximal effect; % is set by controls: 0 for no effect and ±100 for the full control effect
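qHTS format; LmPK 0.1 nM; substrates PEP 0.5 mM and ADP 0.1 mM. One-hour room-temperature incubation, then coupled luciferase luminescence; 0.5 nM enzyme wells mark activation.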
The depositor's hits bear a star; [ ] = remark or other dose. Only a selection was taken, and hits are over-represented in it overall. Unless noted, calls come from the whole dose curve; as a rule, active = well fitted curve in the direction sought with a large enough effect; inconclusive = small, poorly fitted or top-dose-only effect, or another doubt; inactive = no such curve, though single readings can be large; an effect the other way counts as inactive or inconclusive.

`CN(C)S(=O)(=O)c1ccc(NC(=O)c2ccccn2)cc1` gave Tb PYK inh 5%, FBPA Giardia inh -1%, Shiga toxin inh 112*, Cycloheximide cs 34*, Sm TGR inh -3% and LmPK inhibitor -22%.
For CO[C@@H](C(C)C)[C@@H](C)[C@@H]1OC(=O)C[C@@H]1O the results were FBPA Giardia inh -1%[12.9 µM].
For Cc1ccc(N(CC(=O)Nc2ccc(C)c(Cl)c2)S(=O)(=O)c2cccs2)cc1 the results were Tb PYK inh 1% and Sm TGR inh 8%.
O=C(COc1ccccc1)N/N=C/c1cc2c(cc1[N+](=O)[O-])OCO2 was read as Tb PYK inh 2%, FBPA Giardia inh -6%, Shiga toxin inh 86, Cycloheximide cs 23*, Sm TGR inh -29% and LmPK inhibitor -1%.
`COc1ccc(-c2cc(C(=O)Nc3ccccc3)on2)cc1` gave Tb PYK inh 10%, FBPA Giardia inh 0%, Shiga toxin inh 124*, Cycloheximide cs 19*, Sm TGR inh 7% and LmPK inhibitor inconclusive.
C[n+]1cccc(C2C(C#N)=C(N)Oc3c2ccc2ccccc32)c1 (stereo not given) was read as Tb PYK inh -3%, FBPA Giardia inh inconclusive, Shiga toxin inh 76*, Cycloheximide cs 51*, Sm TGR inh 40µM* and LmPK inhibitor -4%.
CC(C)(C)C(=O)Nc1ccc(-c2csnn2)cc1 was read as Tb PYK inh -13%, FBPA Giardia inh 3%, Shiga toxin inh 44*, Cycloheximide cs 50*, Sm TGR inh -17% and LmPK inhibitor 0%.
`Cc1cc(NC(=O)c2ccc(Br)c([N+](=O)[O-])c2)no1` gave Tb PYK inh -1%, FBPA Giardia inh 0%, Shiga toxin inh 28, Cycloheximide cs 20, Sm TGR inh 2% and LmPK inhibitor -6%.
Screening CCC(C)(C)NC(=O)C(c1ccc(OC)cc1)N(C(=O)CCC(=O)Nc1cc(C)on1)c1ccc(F)cc1 (stereo not given) returned Tb PYK inh -1%, FBPA Giardia inh -1%, Shiga toxin inh -19, Cycloheximide cs -4, Sm TGR inh -4% and LmPK inhibitor -3%.
CCC(=O)Nc1cccc(NC(=O)c2ccc(Br)cc2)c1 was read as Tb PYK inh -2%, FBPA Giardia inh 0%, Shiga toxin inh 0, Cycloheximide cs 14*, Sm TGR inh -16% and LmPK inhibitor 5%.
For O=C(N/N=C/c1ccccc1OC(=O)c1ccc2c(c1)OCO2)c1cccc(F)c1 the results were Tb PYK inh -17%, FBPA Giardia inh 4%, Shiga toxin inh 64*, Cycloheximide cs 16, Sm TGR inh -1% and LmPK inhibitor 4%.
`Cc1cccc(N(CC(=O)NCc2ccc(F)cc2)C(=O)c2ccco2)c1` gave Tb PYK inh -1%, FBPA Giardia inh 1%, Shiga toxin inh -9, Cycloheximide cs -6, Sm TGR inh -10% and LmPK inhibitor -5%.
Screening CCOc1ccc(C2C(=O)N(C3CCCCCC3)CC(=O)N2Cc2ccc(C)cc2)cc1OC (stereo not given) returned Tb PYK inh -1% and Sm TGR inh 12%.
Screening Cc1c(Cl)cccc1NC(=S)C(=C([O-])c1ccc(Cl)s1)[n+]1ccccc1 returned Tb PYK inh -4%.
Screening O=[N+]([O-])c1ccccc1COc1ccc(Cl)c2cccnc12 returned Tb PYK inh -4%, FBPA Giardia inh 7%, Shiga toxin inh 62*, Cycloheximide cs 23*, Sm TGR inh -3% and LmPK inhibitor -16%.
For O=C(CC(c1ccccc1)c1cc(Br)ccc1O)NCC1(c2ccccc2)CCCC1 (stereo not given) the results were Tb PYK inh -1% and Sm TGR inh -4%.
`COc1ccc(/C=C2/C(=O)N(c3ccccc3)N=C2C)cc1` gave Tb PYK inh 1%.
Screening CCOC(=O)C1CCN(C(=S)Nc2cccc(C)c2)CC1 returned Tb PYK inh -4%, FBPA Giardia inh -8%, Shiga toxin inh -8, Cycloheximide cs 8, Sm TGR inh 2% and LmPK inhibitor 1%.
Screening Cc1cccnc1NC(=O)Nc1ccc(Cl)cc1 returned Tb PYK inh -1%, FBPA Giardia inh 5%, Cycloheximide cs 25*, Sm TGR inh -20% and LmPK inhibitor 8%.
CC(=O)c1ccc(OCCOc2ccc([N+](=O)[O-])cc2)cc1 was read as Tb PYK inh 1%, FBPA Giardia inh 5%, Shiga toxin inh -11, Cycloheximide cs -3, Sm TGR inh -18% and LmPK inhibitor 3%.
Screening COC(=O)c1ccc2nc(Nc3nc4ccc(F)cc4s3)sc2c1 returned Tb PYK inh -14%, FBPA Giardia inh -1%, Shiga toxin inh -34, Cycloheximide cs 28*, Sm TGR inh -4% and LmPK inhibitor 2%.
O=C(COc1ccccc1Cl)c1ccc2c(c1)CCCC2 was read as Tb PYK inh -9%, FBPA Giardia inh -7%, Shiga toxin inh 53*, Cycloheximide cs 26*, Sm TGR inh 12% and LmPK inhibitor -3%.
Screening COc1ccc(N2CCN(CC(=O)Nc3ccc(C)cc3Br)CC2)cc1 returned Tb PYK inh -5%.
`COc1ccc2nc(N3CCC(O)CC3)c(C#N)cc2c1` gave Tb PYK inh -10%, FBPA Giardia inh inconclusive, Shiga toxin inh 92, Cycloheximide cs 36*, Sm TGR inh -22% and LmPK inhibitor 0%.
`O=C(Nc1ccc(N2CCCC2)cc1)c1cccc(Cl)c1` gave Tb PYK inh -23%, FBPA Giardia inh inconclusive, Shiga toxin inh 52*, Cycloheximide cs 25*, Sm TGR inh 1% and LmPK inhibitor -6%.
`CN(C#N)c1nccc(-c2cccs2)n1` gave Tb PYK inh 13%, FBPA Giardia inh -4%, Shiga toxin inh 29, Cycloheximide cs 16, Sm TGR inh -1% and LmPK inhibitor 4%.
O=[N+]([O-])c1nn(-c2ccc3c(c2)OCCO3)n(O)c1=NC1CCCCC1 was read as Tb PYK inh -4%, FBPA Giardia inh -12%, Shiga toxin inh 101, Cycloheximide cs 28*, Sm TGR inh inconclusive and LmPK inhibitor 3%.
For COc1ccc2nc3sc(C(=O)NCCN4CCc5ccccc5C4)cc3cc2c1 the results were Tb PYK inh 17%, FBPA Giardia inh inconclusive, Shiga toxin inh 53*, Cycloheximide cs 43*, Sm TGR inh -2% and LmPK inhibitor -12%.
Screening CSCCC(NC(=O)c1ccccc1Cl)C(=O)NCCOc1ccc(C)cc1 (stereo not given) returned Tb PYK inh 1%.
For CCC(=NCc1ccco1)c1c(O)n(C)c(=O)n(C)c1=O the results were Tb PYK inh -2%, FBPA Giardia inh -1%, Shiga toxin inh 1, Cycloheximide cs 1, Sm TGR inh 25µM* and LmPK inhibitor 2%.
Cc1cc(OCC(=O)N(C)C2CCCCC2)cc(C)c1Cl was read as Tb PYK inh -1%, FBPA Giardia inh 0%, Shiga toxin inh 91*, Cycloheximide cs 42*, Sm TGR inh 6% and LmPK inhibitor -6%.
